Screening results (PubChem BioAssay)
Hits are enriched below; roughly 21% of the tested compounds scored in any of these assays.
Shiga toxin inh: inhibitors of Shiga toxin in Vero cells; Vero cells, Shiga toxin protein synthesis inhibition reporter; inhibition, % at 38.7 µM; hit rate 9.2% among 290,000; in the data active = inhibition mostly above about 28%, no sharp cut-off; inactive = mostly below about 43%; also: 0% is about no effect
Pf growth 48h: P. falciparum growth inhibition at 48 hours (one generation); hit rate 5.9% among 310,000; Potency, µM (series often up to 28.7 µM), without a hit: top-dose activity change, negative = inhibition, usual class: inhibitors; P. falciparum luciferase growth in erythrocytes, 48 h; also: potency is read from the fitted curve at half-maximal effect; % is scaled to controls: 0 for no effect and ±100 for the full control effect
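Luciferase-expressing P. falciparum in infected erythrocytes (2% hematocrit, 0.1% parasitemia final) in RPMI 1640/0.5% Albumax were exposed to compound for 48 hours at 37 C, 5% CO2; growth read as luminescence.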
CHX counter: counter-screen hit for Shiga toxin inhibitors, cycloheximide; cell reporter, cycloheximide protein synthesis inhibition counterscreen; max response, %; AID 2314; hit rate 12% among 300,000; in the data active = max response mostly above about 13%, no sharp cut-off; inactive = mostly below about 14%; also: read at 38.3 µM for the half of the compounds with a filed dose; 0% is about no effect
Pf growth 96h: P. falciparum growth inhibition at 96 hours; P. falciparum luciferase reporter growth, 96 h; Potency, µM (doses to about 28.7 µM), without a hit: at the top dose activity change, negative = inhibition, usual class: inhibitors; hit rate 6.9% among 320,000; AID 504834; also: potency is read from the fitted curve at half-maximal effect; % is scaled to controls: 0 for no effect and ±100 for the full control effect
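P. falciparum expressing integrated firefly luciferase, in erythrocytes at 2% hematocrit, 0.05% parasitemia, incubated with compounds 96 h at 37 C, 5% CO2. Growth inhibition read as loss of luminescence; two-generation exposure targets delayed-death apicoplast inhibitors.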
HCV inh: HCV inhibition. Huh7.5.1 HCVcc-Cre infection, luciferase reporter, 44 h. Potency, µM (top dose mostly 41.8 µM), for inactives: at the top dose activity change, negative = inhibition, hits mostly inhibitors. hit rate 3.4% among 340,000. AID 651820; also: potency is read from the fitted curve at half-maximal effect; % is scaled to controls: 0 for no effect and ±100 for the full control effect
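After 44 h co-culture of compound, cells and HCVcc-Cre (~0.5 moi), substrate is added for 15 min at room temperature and luciferase measured over 15 sec. Cells were seeded at 1,000/well and pre-cultured 4 h.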
HCMV antiviral: inhibitors of human cytomegalovirus | activity change, negative = inhibition, % at 57.5 µM | hit rate 4.5% among 410,000 | HFF cells, HCMV-luciferase reporter, 72 h; active compounds read low | AID 1259415; in the data active = activity change below about -60%; inconclusive = no clear call, values can overlap the other calls; inactive = above about -39%; also: % is scaled to controls: 0 for no effect and ±100 for the full control effect
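After 16 h attachment at 37C, HFF cells received test compound and HCMV-luciferase (1 PFU/cell); reporter luminescence read 72 h later, data normalized against buffer-only and known inhibitor Salinomycin.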
Numbers without * were called inactive; ? = inconclusive; . = no result given; [ ] = another dose, or the depositor's remark. Unless noted, calls follow the shape of the dose curve; as a rule, active = well fitted inhibition curve with a large enough effect; inconclusive = small, poorly fitted or top-dose-only effect, or another doubt; inactive = no such curve, though single readings can be large or run the other way.

SMILES	Shiga toxin inh	Pf growth 48h	CHX counter	Pf growth 96h	HCV inh	HCMV antiviral
COc1ccc2cc(/C=C/C(=O)c3ccco3)c(Cl)nc2c1	91	?	38*	.	7%	.
C#CCOCCOCCOCCNc1nc(N2CCN(C(=O)[C@H]([C@@H](C)CC)n3cc([C@@H](N)Cc4ccc(O)cc4)nn3)CC2)nc(N2CCN(C(=O)[C@H](CCCCN)n3cc([C@@H](N)CC(C)C)nn3)CC2)n1	-13	38%	35*	24%	.	.
O=C(COC(=O)c1ccccc1Cl)Nc1nccs1	18	37%	11*	62%	12%	-11
Cc1cc(C)n(-c2nc(N(C)C)nc(N3CCOCC3)n2)n1	-15	.	-2	-9%	10%	?
CCOC(=O)c1c(NC(=O)C(F)(OC)C(F)(F)F)sc2c1CCN(C)C2 (stereo not drawn)	-7	?	-4	10µM*	?	28
Cc1cccc(NC(=O)c2ccc(N3CCCCC3)c([N+](=O)[O-])c2)n1	69*	6%	46*	-2%	-27%	52
COCCCNC(=S)NC(=O)c1ccc(C)cc1	123*	197%	78*	3%	-4%	-11
CCn1c(SCc2nc3scc(-c4ccccc4)c3c(=O)[nH]2)nnc1-c1ccc(Cl)cc1	-1	-20%	1	0%	-2%	-7
C=CCOc1ccc(CNc2nccs2)cc1OC	22*	37%	26*	?	10µM*	13
OCC[n+]1ccc(/C=C/c2c[nH]c3ccccc23)cc1	11	0.59µM*	2	?	3.5µM*	-99*
Cc1ccccc1N1C(=O)CC(Sc2nnc(-c3ccccc3)o2)C1=O (stereo not drawn)	10	16%	19*	0%	?	54
N#Cc1nc(-c2ccccc2Cl)oc1N1CCCCC1	129*	34%	24*	5%	?	-21
Cc1nn(-c2ccccc2)c(C)c1/C=N/NC(=O)c1cc(C2CC2)[nH]n1	-1	-28%	14*	?	-10%	10
CCCN=C(N)/C(C(=O)OCC)=C(\O)c1ccc(OC)cc1	4	7%	8	2%	7%	-22
Cc1occc1-c1nnc(SCC(=O)NCc2cccs2)n1CC1CCCO1 (stereo not drawn)	3	?	3	5.2µM*	20%	-11
CC(Sc1nc(N(C)C)nc(N2CCOCC2)n1)C(=O)Nc1ccccc1 (stereo not drawn)	-6	?	-2	.	?	-4
CC(NCc1ccccc1Cl)C(O)c1ccccc1 (stereo not drawn)	19	9.3µM*	20	7.4µM*	5%	16
COc1ccc(CCNC(=O)Cn2c(-c3ccc(F)cc3)cc(C(C)=O)c2C)cc1OC	.	.	.	.	.	0
CC(=O)Nc1ccc(NC(=O)CSc2nc3c([nH]c4ccccc43)c(=O)n2-c2ccccc2F)cc1	-14	-18%	15	?	?	-25
COc1ccc(NC(=O)Nc2cccc3c2O[C@H](CN(C)C(=O)Nc2c(C)noc2C)[C@@H](C)CN([C@H](C)CO)C3=O)cc1	.	.	.	.	?	-11
Cc1ccc(NC(=O)CN2C(=O)COc3ccc(S(=O)(=O)N4CCCCCC4)cc32)cc1Cl	.	.	.	.	.	-84*
NC(=O)C1CCN(c2nc(-c3ccc(F)cc3)cs2)CC1	.	?	.	?	.	-6
Cc1cccc(NC(=O)COc2ccc(Br)cc2/C=N/O)c1	121*	217%	75*	?	35µM*	24
Oc1ccc(Nc2nc(-c3cccs3)cs2)cc1	20	34%	-3	32%	?	-13
CCCCOc1ccc(N=Nc2ccc(N)nc2N)cn1	29	226%	18*	217%	-6%	105
SMILES	Shiga toxin inh	Pf growth 48h	CHX counter	Pf growth 96h	HCV inh	HCMV antiviral
O=C(NCc1ccc2c(c1)OCO2)C1CC(=O)N(CCc2ccc(F)cc2)C1 (stereo not drawn)	-6	-5%	-6	0%	-6%	-39
S=C(NN=C1CCCCC1=NNC(=S)N1CCOCC1)N1CCOCC1	.	.	.	.	.	-23
O=P(c1ccccc1)(c1ccccc1)C(O)c1ccccn1 (stereo not drawn)	13	22%	-1	25%	12%	4
CN(CC(=O)Nc1ccc(F)c(F)c1F)C(=O)c1cc(S(=O)(=O)N(C)C)ccc1N1CCCC1	.	.	.	.	-26%	-11
Cc1cc(=O)[nH]c(SCC(=O)c2ccccc2)c1C#N	-17	36%	-1	50%	12%	26
CC(=O)/C(=N\Nc1ccc(Cl)cc1)Sc1nnc(-c2ccccc2)n1-c1ccccc1	-12	-22%	-6	15µM*	-11%	-39
COc1ccc(OCC(=O)OCC(=O)NC2CCCC2)cc1	.	.	.	.	-5%	2
CSc1ccccc1OCc1cc(C(=O)NCCN2CCCC(O)C2)no1 (stereo not drawn)	-7	-28%	10	12%	-27%	23
COc1ccccc1NC(CC(=O)c1ccccc1)C(=O)OCC(=O)c1ccc(Br)cc1 (stereo not drawn)	115*	250%	102*	113%	0%	76
CCS(=O)(=O)Nc1ccc(NC(C)=O)cc1	5	.	1	16%	2%	-10
COc1ccc(Cl)cc1NC(=O)CCc1nc(-c2ccccc2F)no1	-28	10%	-13	-23%	-20%	-17
CCCNC(=O)c1oc2ccc3c(c2c1C)C=CC(C)(C)O3	76*	43%	49*	42%	?	-61*
CC(=O)c1ccc(NC(=O)C2CCCN(S(=O)(=O)c3cn(C)cn3)C2)cc1 (stereo not drawn)	.	.	.	.	.	-6
O=C(NCc1ccco1)c1ccccc1-c1nc(-c2ccccc2)no1	17	.	11	51%	?	-14
Cc1ccccc1NC(=O)C1Cc2ccccc2CN1C(=O)c1ccco1 (stereo not drawn)	77*	-22%	45*	-27%	-8%	51
CC1CCN(CCOc2ccccc2-c2ccccc2)CC1	-3	1%	-1	?	-1%	-14
COc1ccc(S(=O)(=O)N(C)C[C@H]2Oc3c(NC(=O)C4CCCCC4)cccc3C(=O)N([C@H](C)CO)C[C@@H]2C)cc1	.	.	.	.	?	-8
C=CCN(C(=O)CSc1nc2ccsc2c(=O)n1Cc1ccc(C(=O)O)cc1)c1ccccc1	.	.	.	.	.	2
CCCCCn1c(=O)[nH]c2cc(C(=O)N3CCN(c4ccc(F)cc4)CC3)ccc2c1=O	.	.	.	.	?	-76*
Cc1ccc(S(=O)(=O)/C(C#N)=C/c2ccccc2OCc2ccccc2)cc1	-6	2%	8	?	21%	-69*
Cn1c(/N=C/c2c(O)ccc3ccccc23)nc2ccccc21	81*	-16%	69*	-3%	-2%	-85*
CC(C)(C)N1OC2CC1c1nc3ccccc3n1C2 (stereo not drawn)	2	45%	-5	0%	12%	16
CC(C)(C)N(Cc1ccccc1)C(=O)COC(=O)c1ccccc1SCC(=O)N1CCCC1	.	?	.	?	0%	0
COc1cc(OC)cc(N2C(=O)CSC23C(=O)Nc2ccccc23)c1 (stereo not drawn)	.	.	.	.	.	6
